# Screen size: about 340,000 compounds; about 1,000 (0.29%) were called active. No stated cut-off is given here; in the data, inconclusive means inhibition above about 29% without an active follow-up result; inactive means below that. Not all results are given here. Entries with a potency or affinity are not part of this list.
# Molecular target: Genome polyprotein (Dengue virus type 2 (strain 16681-PDK53)) (UniProt P29991)
# Test: Dengue-2 NS5 methyltransferase inhibitors, primary screen, biochemical, confirmation dose response (AID 588689)
# Conditions: Dengue-2 NS5 methyltransferase capping enzyme assay, at 25 µM, stronger effect = higher value
# Chain of Genome polyprotein (Dengue virus type 2 (strain 16681-PDK53)) (P29991 whole entry, looked up): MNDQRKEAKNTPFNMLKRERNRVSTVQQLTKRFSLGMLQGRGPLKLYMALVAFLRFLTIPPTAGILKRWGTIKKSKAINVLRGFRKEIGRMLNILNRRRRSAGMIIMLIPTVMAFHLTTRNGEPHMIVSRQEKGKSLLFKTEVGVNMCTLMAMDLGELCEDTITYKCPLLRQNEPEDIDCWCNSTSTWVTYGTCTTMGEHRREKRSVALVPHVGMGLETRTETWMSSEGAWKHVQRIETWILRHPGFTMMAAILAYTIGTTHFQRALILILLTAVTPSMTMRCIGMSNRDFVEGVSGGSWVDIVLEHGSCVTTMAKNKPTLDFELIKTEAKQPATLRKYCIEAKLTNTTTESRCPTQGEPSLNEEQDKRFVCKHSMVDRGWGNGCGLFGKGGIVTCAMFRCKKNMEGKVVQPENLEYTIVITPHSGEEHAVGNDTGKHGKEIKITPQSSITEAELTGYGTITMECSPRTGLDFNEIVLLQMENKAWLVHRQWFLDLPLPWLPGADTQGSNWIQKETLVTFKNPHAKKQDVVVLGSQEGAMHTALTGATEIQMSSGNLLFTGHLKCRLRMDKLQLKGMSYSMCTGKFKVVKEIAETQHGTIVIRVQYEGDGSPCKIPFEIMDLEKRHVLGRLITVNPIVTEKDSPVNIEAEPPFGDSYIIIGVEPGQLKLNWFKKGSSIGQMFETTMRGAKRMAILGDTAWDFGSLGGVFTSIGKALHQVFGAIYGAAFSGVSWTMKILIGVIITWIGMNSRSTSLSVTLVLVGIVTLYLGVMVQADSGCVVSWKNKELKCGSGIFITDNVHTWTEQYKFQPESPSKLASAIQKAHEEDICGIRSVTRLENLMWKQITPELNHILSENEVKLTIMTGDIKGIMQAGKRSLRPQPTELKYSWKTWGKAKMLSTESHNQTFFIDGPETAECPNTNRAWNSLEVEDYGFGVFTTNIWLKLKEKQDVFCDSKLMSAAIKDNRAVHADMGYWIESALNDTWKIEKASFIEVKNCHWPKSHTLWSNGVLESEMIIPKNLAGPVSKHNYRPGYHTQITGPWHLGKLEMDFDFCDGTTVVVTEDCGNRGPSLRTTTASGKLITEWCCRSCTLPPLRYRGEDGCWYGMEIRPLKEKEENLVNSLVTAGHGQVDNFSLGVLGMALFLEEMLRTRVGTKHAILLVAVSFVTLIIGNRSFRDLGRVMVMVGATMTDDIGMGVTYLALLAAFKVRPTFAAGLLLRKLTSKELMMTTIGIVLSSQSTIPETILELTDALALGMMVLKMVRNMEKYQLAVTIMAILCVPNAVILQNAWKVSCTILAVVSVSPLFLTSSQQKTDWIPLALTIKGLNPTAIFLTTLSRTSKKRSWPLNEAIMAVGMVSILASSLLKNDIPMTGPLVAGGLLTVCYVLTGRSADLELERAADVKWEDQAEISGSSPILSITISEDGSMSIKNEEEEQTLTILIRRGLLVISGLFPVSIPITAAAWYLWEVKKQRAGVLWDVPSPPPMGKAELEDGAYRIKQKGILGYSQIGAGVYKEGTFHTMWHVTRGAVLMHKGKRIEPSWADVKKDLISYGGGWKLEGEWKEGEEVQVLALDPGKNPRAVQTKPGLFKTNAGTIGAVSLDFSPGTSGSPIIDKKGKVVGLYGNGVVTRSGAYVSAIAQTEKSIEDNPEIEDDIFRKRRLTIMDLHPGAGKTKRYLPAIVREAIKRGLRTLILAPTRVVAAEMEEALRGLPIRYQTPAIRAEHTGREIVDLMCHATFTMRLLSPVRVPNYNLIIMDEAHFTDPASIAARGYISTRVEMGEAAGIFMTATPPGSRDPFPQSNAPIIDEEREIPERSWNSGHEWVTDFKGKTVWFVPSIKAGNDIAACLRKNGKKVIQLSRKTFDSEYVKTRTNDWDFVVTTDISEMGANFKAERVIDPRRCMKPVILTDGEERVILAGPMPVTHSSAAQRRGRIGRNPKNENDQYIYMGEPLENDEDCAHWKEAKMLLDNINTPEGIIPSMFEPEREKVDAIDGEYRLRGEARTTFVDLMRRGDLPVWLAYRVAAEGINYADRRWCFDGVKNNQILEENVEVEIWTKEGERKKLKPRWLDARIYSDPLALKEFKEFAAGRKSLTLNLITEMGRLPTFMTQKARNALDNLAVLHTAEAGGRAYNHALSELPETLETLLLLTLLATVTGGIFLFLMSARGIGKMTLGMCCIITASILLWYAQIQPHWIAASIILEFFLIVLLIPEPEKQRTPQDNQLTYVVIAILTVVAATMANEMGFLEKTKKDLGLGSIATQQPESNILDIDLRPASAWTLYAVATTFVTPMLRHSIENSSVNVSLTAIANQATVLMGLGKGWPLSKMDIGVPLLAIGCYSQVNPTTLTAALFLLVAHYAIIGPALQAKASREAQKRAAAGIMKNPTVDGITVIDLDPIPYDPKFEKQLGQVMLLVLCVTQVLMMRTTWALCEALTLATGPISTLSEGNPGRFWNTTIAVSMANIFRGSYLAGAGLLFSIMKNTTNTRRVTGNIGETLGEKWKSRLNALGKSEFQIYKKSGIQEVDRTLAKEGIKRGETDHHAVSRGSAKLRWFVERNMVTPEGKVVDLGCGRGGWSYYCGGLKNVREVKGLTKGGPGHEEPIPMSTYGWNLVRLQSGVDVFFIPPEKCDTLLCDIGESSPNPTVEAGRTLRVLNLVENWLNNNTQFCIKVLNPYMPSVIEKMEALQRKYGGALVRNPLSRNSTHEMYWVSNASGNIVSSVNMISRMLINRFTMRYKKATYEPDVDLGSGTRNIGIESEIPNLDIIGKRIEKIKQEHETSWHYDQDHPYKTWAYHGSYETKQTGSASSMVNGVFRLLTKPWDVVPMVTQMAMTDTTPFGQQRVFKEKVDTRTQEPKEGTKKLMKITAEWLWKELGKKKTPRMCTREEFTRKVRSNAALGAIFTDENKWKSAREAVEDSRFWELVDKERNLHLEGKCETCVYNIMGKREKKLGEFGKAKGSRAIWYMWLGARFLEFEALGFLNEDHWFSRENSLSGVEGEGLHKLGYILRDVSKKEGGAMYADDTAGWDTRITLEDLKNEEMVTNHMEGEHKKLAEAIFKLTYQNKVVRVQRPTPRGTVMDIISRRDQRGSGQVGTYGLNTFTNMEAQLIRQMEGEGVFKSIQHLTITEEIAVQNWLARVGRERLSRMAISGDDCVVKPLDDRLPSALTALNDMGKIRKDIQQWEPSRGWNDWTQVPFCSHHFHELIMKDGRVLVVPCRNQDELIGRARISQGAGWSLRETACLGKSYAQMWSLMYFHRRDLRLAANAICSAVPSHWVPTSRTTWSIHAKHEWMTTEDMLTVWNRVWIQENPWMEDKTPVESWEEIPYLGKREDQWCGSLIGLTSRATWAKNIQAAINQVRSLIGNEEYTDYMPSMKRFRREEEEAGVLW
Structure (SMILES),inhibition,inhibition (measured here: pilot screen replicate inhibition) [%]
O=C(COC(=O)CCC(=O)c1cccs1)NCCc1ccccc1,10.1% (inactive),
Cc1cccc(NC(=O)c2cccc(NC(=O)c3ccco3)c2)c1,-3.49% (inactive),
Cc1cc(-c2ccccc2)nc2[nH]n(-c3ccccc3)c(=O)c12,14.4% (inactive),
O=c1c2c(C(F)(F)F)cc(C(F)(F)F)nc2[nH]n1-c1ccccc1,12% (inactive),
COC(C(=O)Nc1ccccc1C(=O)N1CCOCC1)c1ccccc1 (configuration not stated),-4.55% (inactive),
CN1C(=O)C(C)(C)c2cc(S(=O)(=O)NCc3ccc(Cl)cc3)ccc21,0% (inactive),
O=C(O)/C(=C\c1ccccc1)c1ccccc1,-3.95% (inactive),
O=C(O)c1cc(=O)c2c(Cl)cc(Cl)cc2[nH]1,-1.47% (inactive),
COc1ccc(C(=O)Nc2ccc3nc(N4CCOCC4)sc3c2)cc1OC,-1.84% (inactive),
c1csc(-c2cc(N3CCCCC3)c3ccccc3n2)c1,-2.61% (inactive),
O=c1c2ccccc2nc(/C=C/c2ccc([N+](=O)[O-])cc2)n1CCCO,-2.58% (inactive),
Cc1cnc(=O)[nH]c1SCc1ccc([N+](=O)[O-])cc1,9.19% (inactive),
CCOC(=O)N1CCC(NC(=O)c2cc3sccc3n2CC)CC1,-4.86% (inactive),
CCN(CC)c1ccc(/C=N/Nc2cccc(C)c2)c(O)c1,7.27% (inactive),
Oc1ccc(/C=N/NC(=S)Nc2cccnc2)c(O)c1,-3.64% (inactive),
Oc1ccc(/C=N/Nc2ccc(Cl)nn2)cc1O,2.61% (inactive),
Cc1cccc(N/N=C/c2ccccc2O)c1,-8.43% (inactive),
Oc1c(Br)cc(Br)cc1/C=N/Nc1ccc(Cl)nn1,7.11% (inactive),
Oc1cccc(/C=N/NC(=S)Nc2cccnc2)c1O,-2.88% (inactive),
COc1ccc(CCC(=O)N2CCN(C3CCCCC3)CC2)cc1,-7.21% (inactive),
CC(=O)N1CCN(Cc2nc3cc(NC(=O)c4ccccc4C)ccc3n2C)CC1,-0.69% (inactive),
Cc1cc2ncn(C3CC(O)C(CO)O3)c2cc1C (configuration not stated),2.33% (inactive),
COc1ccc(-c2nn(-c3ccccc3)cc2/C=N/NC(=O)c2cccc(S(=O)(=O)Nc3ccccc3OC)c2)cc1,-3.64% (inactive),

Structure (SMILES),inhibition,inhibition (measured here: pilot screen replicate inhibition) [%]
C=CCc1cccc2cc(C(=O)N3CCN(C(=O)c4ccccc4)CC3)c(=O)oc12,-4.98% (inactive),
C[C@@H]1CN([C@@H](C)CO)S(=O)(=O)c2ccc(Br)cc2O[C@H]1CN(C)C(=O)c1ccncc1,-4.96% (inactive),
CN(C)c1ccc(/C=N/NC(N)=S)cc1[N+](=O)[O-],-11.3% (inactive),
O=C1NC(=S)N/C1=C\c1cccc([N+](=O)[O-])c1,2.76% (inactive),
O=C1c2ccccc2C(=O)N1/N=C/c1ccc(Oc2ccc([N+](=O)[O-])cn2)cc1,-2.91% (inactive),
COc1ccc(N2CCN(C(=O)c3ccccc3)CC2)c([N+](=O)[O-])c1,0% (inactive),
CC(C)CN(CC(C)C)c1ccc(/C=N/n2cnnc2)cc1[N+](=O)[O-],-1.82% (inactive),
O=C(c1ccc(N2CCOCC2)c([N+](=O)[O-])c1)N1CCN(c2ccccc2)CC1,-9.43% (inactive),
Cc1ccc(/C=C2\NC(=S)NC2=O)cc1[N+](=O)[O-],3.12% (inactive),
O=C1NC(=O)/C(=C\c2ccc(Oc3ccc([N+](=O)[O-])cn3)cc2)S1,10.2% (inactive),
COc1ccc(NC(=O)C2CCCN(C(=O)c3ccc(Cl)cc3)C2)cc1S(=O)(=O)N(C)C (configuration not stated),-6.34% (inactive),
CCOc1ccc(NC(=O)c2ccc3c(c2)N(Cc2ccc(F)cc2)C(=O)CS3=O)cc1 (configuration not stated),-7.95% (inactive),
COCCN(C(=S)Nc1ccc(Cl)cc1OC)C1CCN(C(C)=O)CC1,-5.17% (inactive),
Cc1cc2c(cc1S(=O)(=O)N1CCOCC1)NC(=O)CO2,-0.83% (inactive),
COc1ccc(S(=O)(=O)NCC2CCCO2)cc1NC(=O)c1ccc(Cl)cc1 (configuration not stated),-0.72% (inactive),
C[C@@H]1CN([C@H](C)CO)C(=O)c2cc(NS(=O)(=O)c3cn(C)cn3)ccc2O[C@H]1CN(C)C(=O)Nc1ccccc1,-1.59% (inactive),
Cc1ccc(C(=O)NC(=S)Nc2ccc(N3CCOCC3)cc2)c(C)c1,-1.43% (inactive),
COc1cccc(N(C(=O)c2snc(C(N)=O)c2N)C(C(=O)NCC2CCCO2)c2ccc(F)cc2)c1 (configuration not stated),-6.68% (inactive),
COc1ccc(C=O)cc1OS(=O)(=O)c1ccccc1[N+](=O)[O-],11% (inactive),
COc1cc(C=O)ccc1OS(=O)(=O)c1ccccc1[N+](=O)[O-],-9.17% (inactive),
CN(C)c1ccc(/C=C/C(=O)c2ccccc2)cc1[N+](=O)[O-],7.8% (inactive),
O=C1Nc2ccccc2/C1=C/c1ccc([N+](=O)[O-])cc1,-15.7% (inactive),
CN(C)c1ccc(/C=N/N=C(N)N)cc1[N+](=O)[O-],-2.95% (inactive),

Structure (SMILES),inhibition,inhibition (measured here: pilot screen replicate inhibition) [%]
O=C1NC(=O)c2cc(Oc3ccc([N+](=O)[O-])cc3)ccc21,0.39% (inactive),
CC(C)(C)NC(=O)CN(C(=O)C1CSC(=O)C1)c1ccccc1F (configuration not stated),-7.12% (inactive),
O=C(O)c1ccc(NC(=O)c2cccc(C(=O)Nc3ccc(C(=O)O)cc3)n2)cc1,-1.63% (inactive),
Cc1ncn(-c2ccccc2)c1-c1ccccc1,0% (inactive),
CCN(CC)S(=O)(=O)c1ccc(OC)c(NS(=O)(=O)c2cccc(C(=O)O)c2)c1,7.95% (inactive),
CC(=O)n1cc(/C=C2/N=C(c3ccccc3)OC2=O)c2ccccc21,19.9% (inactive),
CN=C1S/C(=C\c2cn(CC(=O)OC)c3ccccc23)C(=O)N1C,-17.1% (inactive),
COC(=O)Cn1cc(C(=O)OC)c2ccccc21,-2.39% (inactive),
CC(=O)n1cc(CO)c2ccccc21,-0.72% (inactive),
COc1ccc(/C=N/NC(=O)c2ccc(O)cc2O)cc1CSc1ccccn1,2.91% (inactive),
CCOC(=O)c1c(NC(=O)CSc2nnnn2C)sc(C)c1C,-3.98% (inactive),
Cc1ccc(C2NC(=S)N3C(c4ccc(C)cc4)NC(=S)N23)cc1 (configuration not stated),-0.57% (inactive),
O=C(Nc1ccc2c(c1)C(=O)c1ccccc1-2)c1ccccc1,-0.39% (inactive),
CC(=O)Nc1ccc(-c2nc3cc(Cl)ccc3o2)cc1,0% (inactive),
O=C(O)c1ccccc1-c1ccccc1C(=O)Nc1cccc(-c2nc3ccccc3o2)c1,8.19% (inactive),
COc1cccc(NC(=O)c2ccccc2-c2ccccc2C(=O)O)c1,-10.1% (inactive),
Cc1ccc(NC(=O)c2ccccc2-c2ccccc2C(=O)O)cc1C,-2.19% (inactive),
CCn1c2ccccc2c2cc(NC(=O)c3ccccc3[N+](=O)[O-])ccc21,1.28% (inactive),
COc1ccc(NC(=O)c2ccccc2-c2ccccc2C(=O)O)cc1,-8.51% (inactive),
CCn1c2ccccc2c2cc(NC(C)=O)ccc21,4.77% (inactive),
CCN(CC)S(=O)(=O)c1cccc(NC(=O)COC(=O)/C=C/c2cccs2)c1,-2.65% (inactive),
O=C(O)C1CCN(C(=O)Cc2ccccc2)CC1,2.22% (inactive),
c1ccc(C2CC(c3ccccc3)C(c3ccccc3)N2)cc1 (configuration not stated),-3.92% (inactive),-2.44

Structure (SMILES),inhibition,inhibition (measured here: pilot screen replicate inhibition) [%]
CCCOc1ccccc1N/C(=N/c1nc(C)cc(C)n1)NC(=O)Nc1ccc(Cl)cc1,-4.07% (inactive),
Oc1ccc(C[C@H]2CNCCN2CCc2cccc3ccccc23)cc1,6.4% (inactive),
O=C(NCCCO)c1cc2ccccc2[nH]1,-9.54% (inactive),
O=C1Nc2ccccc2C12NCCc1c2[nH]c2ccccc12 (configuration not stated),6.48% (inactive),
O=C(O)c1ccccc1-c1ccccc1C(=O)Nc1ccc2c(c1)[nH]c(=O)c1ccccc12,9.14% (inactive),
O=C(O)c1ccccc1-c1ccccc1C(=O)Nc1ccc2oc(=O)c3ccccc3c2c1,11.5% (inactive),
CCC(NS(=O)(=O)c1ccc(OC)cc1)C(=O)NCCc1ccccc1 (configuration not stated),-3.31% (inactive),
Cc1ccc(OCC(=O)Sc2ccc(C)cc2)cc1,-33.2% (inactive),
CC1(C)[C@@H](O)CC[C@]2(C)[C@H]3C(=O)C=C4[C@@H]5C[C@@](C)(C(=O)O)CC[C@]5(C)CC[C@@]4(C)[C@]3(C)CC[C@@H]12,-0.73% (inactive),
Cc1sc2ncnc(N3CCC(C(=O)Nc4sc5c(c4C(N)=O)CCC(C)C5)CC3)c2c1C (configuration not stated),0% (inactive),
Cc1cccc(CCNC(=O)CCc2nnc(CCc3ccccc3)o2)n1,-0.91% (inactive),
CC(NC(=O)c1ccco1)C(=O)NC(C)c1cc(F)c(Cl)cc1Cl (configuration not stated),-1.62% (inactive),
COc1ccc(CC(=O)Nc2ccc(S(=O)(=O)N3CCOCC3)cc2)cc1,0% (inactive),
O=C(COC(=O)c1ccc([N+](=O)[O-])o1)NCc1ccc2c(c1)OCO2,0% (inactive),
O=C(O)c1cccc(-n2cccc2/C=C\[N+](=O)[O-])c1,0.75% (inactive),
O=C(O)c1cccc(-n2cccc2/C=N/O)c1,0% (inactive),
O=C(N/C(=C\c1cccnc1)C(=O)N1CCC(O)CC1)c1ccccc1,-1.67% (inactive),
CC(=O)Nc1ccc(S(=O)(=O)NCCC(=O)OCC(=O)c2ccc(Br)cc2)cc1,-10.1% (inactive),
Cc1ccc(C)n1N1C(=O)/C(=C\c2ccc(Cl)cc2)SC1=S,6.92% (inactive),
CC(=O)NN1C(=O)/C(=C\c2ccc(Cl)cc2)SC1=S,1.78% (inactive),
COc1ccc(-c2nc(CS(=O)CC(=O)NCc3ccc(F)cc3)c(C)o2)cc1 (configuration not stated),-10.5% (inactive),
COc1cc(C(=O)NCCC(c2ccccc2)c2ccccc2)cc(OC)c1OC,-9.51% (inactive),

# — PubChem BioAssay AID588689 (Southern Research Specialized Biocontainment Screening …, 2011)
